# Compound activity as filed in PubChem.
# Mcl1 Bid PPI = disrupts binding of human Mcl-1 to Bid peptide. Q07820. TR-FRET Mcl-1/Bid-Dy647 peptide binding, 1536-well. inhibition, % at 21.7 µM. 0.97% of 220,000 active. AID 1021;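 active means compounds that cut the binding signal by more than half at the single screening dose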;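 further: His-tagged Mcl-1 with europium anti-His antibody binding Bid BH3 peptide; 0% = Mcl-1 plus peptide wells and 100% = peptide-only wells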
# Mcl1 Noxa PPI = disrupts binding of human Mcl-1 to Noxa peptide | Q07820 | TR-FRET Mcl-1/Noxa peptide binding, 2 h | inhibition, % at 21.7 µM | 1.5% of 220,000 active | AID 1022;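 active means compounds that cut the protein-peptide binding signal by more than 50% relative to plate controls in a single-dose test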;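 further: His-tagged Mcl-1 with rhodamine Noxa BH3 peptide and terbium anti-His antibody; 0% = Mcl-1 plus Noxa peptide wells and 100% = peptide-only wells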
# Mcl-1 Bim block = disrupts Bim peptide binding to human Mcl-1; Q07820; Bead-based flow cytometry, Bim peptide-Mcl-1 binding; inhibition, % at 10 µM; 0.1% of 190,000 active; AID 1009; in the data active means inhibition above about 40%;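 further: 0% = no compound tracer wells and 100% = peptide blocker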
# BCLXL inh = Bcl-xL (human) inhibition; AID 2129; Q07817; 0.7% of 320,000 active; GST-Bcl-xL / FITC-Bim BH3 peptide fluorescence polarization; inhibition, % at 10.9 µM;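 active means inhibition above the mean of all tested compounds plus 3 SD, cutoff set per campaign, cut at about 30% in these data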;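 further: 0% = DMSO wells and 100% = unlabeled Bim-BH3 peptide competitor; inhibitors lower millipolarization by displacing the labeled peptide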
# Target sequence (Q07817 whole entry, looked up): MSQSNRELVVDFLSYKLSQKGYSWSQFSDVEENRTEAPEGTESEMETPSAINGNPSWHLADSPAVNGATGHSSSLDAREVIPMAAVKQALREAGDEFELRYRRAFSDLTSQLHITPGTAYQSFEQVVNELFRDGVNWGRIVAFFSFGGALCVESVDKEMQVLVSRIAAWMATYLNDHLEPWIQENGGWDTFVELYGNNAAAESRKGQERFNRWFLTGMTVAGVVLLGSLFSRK
# MCL1 BIM primary = disrupts human MCL1 binding to BIM-BH3 peptide | GST-MCL1 / FITC-Bim-BH3 fluorescence polarization | inhibition, % at 10.9 µM | 0.68% of 320,000 active;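 active means inhibition above the mean inhibition of all tested compounds plus 3 SD, set per campaign, cut at about 40% in these data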;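 further: 0% = DMSO wells and 100% = unlabeled Bim-BH3 peptide control; higher means more loss of mP so more displacement of Bim peptide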
# GLD-1 RNA inh = GLD-1-TGE RNA interaction inhibition (C. elegans); purified GLD-1 + fluorescein TGE RNA, fluorescence polarization; inhibition, % at 5.96 µM; 0.44% of 320,000 active;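 active means percent inhibition above a per-plate cutoff, the plate mean of test compounds plus 3 SD, cut at about 30% in these data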;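 further: 0% = DMSO wells with GLD-1 and probe and 100% = wells lacking GLD-1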
# Starred values were filed as active, the others as inactive; . = no result given; + = active, no number. A selection: hits, their analogues and other compounds. The true share with any hit is near 2.3%.
SMILES,Mcl1 Bid PPI,Mcl1 Noxa PPI,Mcl-1 Bim block,BCLXL inh,MCL1 BIM primary,GLD-1 RNA inh
CCOc1ccc(S(=O)(=O)N(CC(=O)N/N=C/c2ccc(-c3ccc([N+](=O)[O-])cc3)o2)c2ccccc2)cc1,33.0,65.1*,6.0,-3.8,7.6,-17.6
CN(C)c1ncnc2c1NC1=C(S2)C(=NCCCC(=O)O)CC(C)(C)C1,-45.3,39.8,-1.0,32.3*,32.3,3.1
C[N+]1(C)CCC(=C(c2ccccc2)c2ccccc2)CC1,.,.,.,-2.0,3.8,-1.4
Oc1ccc(NC(=S)N=Nc2c(O)[nH]c3ccc(Br)cc23)cc1,-21.7,57.4*,3.0,.,.,.
COc1ccc(C(CC(=O)N2CCOCC2)c2c(OC)cc(OC)c3c(-c4ccccc4)cc(=O)oc23)cc1 (stereo not given),-18.3,53.9*,.,6.2,21.0,-1.1
COc1ccc(NC(=S)NN2C(C)CCCC2C)cc1 (stereo not given),41.9,52.4*,-9.0,3.9,39.2,1.4
O=C(Nc1ccc2ccccc2c1)c1cn(-c2ccccc2)nc1-c1cccs1,-12.5,-33.5,-2.0,0.2,-3.0,7.9
COc1ccc(-c2ccc(/C=C3/C(=N)N4C=CSC4=NC3=O)o2)c([N+](=O)[O-])c1,75.4*,82.7*,0.0,11.0,6.4,2.7
COc1ccccc1CNC(=O)CSc1ccsc1[N+](=O)[O-],-7.9,26.6,-6.0,11.4,29.4,8.8
N#Cc1cccc(N=Cc2c(O)ccc3ccccc23)c1,-22.1,54.6*,2.0,4.6,3.3,-0.4
CC(C)OCCCn1c(-c2ccco2)nc2nc3ccccc3nc21,-11.1,23.0,0.0,34.6*,24.9,14.0
O=C(Oc1ccc(/C=N/Nc2ccccc2)cc1)c1ccccc1,-2.4,7.1,0.0,4.2,4.9,-4.5
N=C1S/C(=C\c2ccc(-c3ccccc3C(=O)O)o2)C(=O)N1c1ccc2c(c1)OCO2,-0.1,59.5*,3.0,.,.,.
O=C(O)c1ccc(CSc2nnnn2-c2ccc(F)cc2)cc1,.,.,.,2.0,-8.1,-3.0
O=C(NCCCO)Nc1ccc2nc(-c3ccco3)c(-c3ccco3)nc2c1,54.8*,101.5*,31.0,119.5*,158.4*,53.6*
N=c1c[n+](N2CCOCC2)[n-]o1,56.2*,7.3,0.0,-0.1,0.1,0.2
COCCn1c(-c2ccc(C)cc2)nc2oc3cc(OC)ccc3c(=O)c2c1=O,52.9*,32.7,.,-0.9,4.8,-6.9
FC(F)(F)c1cnc(COc2cc(Cl)cc(Cl)c2)c(Cl)c1,-9.5,-1.8,.,3.0,-1.6,0.7
COc1ccc(Cn2c(=O)c3[nH]cnc3n(-c3ccc(C)cc3)c2=O)cc1,-27.7,17.9,.,3.4,-1.8,1.9
C=CCn1c(SCC(=O)Nc2ccc(N3CCOCC3)cc2)nnc1-c1ccncc1,.,.,.,-0.5,-3.0,0.0
Cc1nnsc1-c1c(C(=O)N2CCOCC2)c(C)nn1-c1ccc(Cl)cc1,2.7,13.3,.,-2.3,-6.0,3.7
CCCCc1ccc(-c2csc(/C(C#N)=C\c3ccc(C)o3)n2)cc1,-8.6,-11.7,-2.0,-5.2,-3.9,-2.5
Cc1nc(N2CCN(C(=O)c3cnccn3)CC2)c2c3c(sc2n1)CC(C(C)(C)C)CC3 (stereo not given),.,.,.,-1.0,-4.8,-10.3
Cc1ccc(C(=O)Nc2nnc(NC(=S)Nc3ccccc3)s2)cc1,-28.1,-27.3,-3.0,9.4,9.5,10.5
Cc1cc(OCC(=O)Nc2ccc(N3CCN(C(=O)c4ccco4)CC3)cc2)cc(C)c1Cl,56.6*,15.3,0.0,3.1,3.3,-3.2
SMILES,Mcl1 Bid PPI,Mcl1 Noxa PPI,Mcl-1 Bim block,BCLXL inh,MCL1 BIM primary,GLD-1 RNA inh
COc1cc(OC)cc(-c2n[nH]c(=S)n2-c2ccc3c(c2)OCCO3)c1,-28.6,50.9*,-5.0,-14.3,-16.0,-0.6
O=S1(=O)c2ccccc2N=NN1Cc1cc(Cl)cc(Cl)c1,48.8,98.9*,-3.0,15.0,17.1,4.0
Cn1c(N)c(C(=O)COC(=O)c2cc(-c3ccccc3)nc3ccccc23)c(=O)n(Cc2ccccc2)c1=O,-5.1,-13.8,-1.0,-14.7,-29.9,1.0
Cc1cccc(Nc2nc(-c3ccc(O)cc3O)cs2)n1,.,.,.,4.1,12.0,6.2
N=C1SC(CC(=O)Nc2ccccc2[N+](=O)[O-])C(=O)N1c1ccccc1 (stereo not given),-2.3,2.3,.,3.7,-1.5,-3.5
CC(C)CCNC(=O)c1csc2c1CCCCC2,64.1*,16.8,-1.0,4.2,3.9,-0.7
